Activity calls are given as the source filed them. A call without a number means that no potency is given here. The call rests on the fitted dose curve; in most records, active means well fitted curve in the direction sought with a large enough effect in the repeat runs; inconclusive means weak or mixed curves; inactive means flat fitted curve, though single readings scatter.
Experiment: qHTS assay to test for compound auto fluorescence at 590 nm (red) in HEK293 cells (AID 720679)
Conditions: red autofluorescence 540/590 nm; series mostly up to 91.3 µM
From the text: National Center for Advancing Translational Sciences [NCATS]
NIH Chemical Genomics Center [NCGC]
U.S. Environmental Protection Agency [EPA]
National Institutes of Environmental Health Sciences [NIEHS]
National Toxicology Program [NTP]
U.S. Food and Drug Administration [FDA]
Compound auto fluorescence often interferes with screening of the compound library against various biological targets and signaling pathways. Some of these compounds may have fluorophoric properties. Such properties may interfere with the assay outputs resulting in false positives and/or negatives. To decrease such complications and ensure the compound activities are relevant in terms of biological response, the Tox21 10K compound library was screened for auto fluorescence.
From the fluorophores used as reporter signals in our screening assays, the auto fluorescence equivalencies of compounds against three fluorophores have been evaluated: Triamterene, Fluorescein and Rose Bengal sodium for blue, green and red fluorescence, respectively. The fluorescence intensities were measured using Excitation/Emission wavelengths at 405/460nm, 485/535nm and 540/590nm for blue, green and red labels, respectively. This assay includes the red fluorescence data.
Tox21 Assay Protocol Summary:
2,000 HEK293 cells in 5 uL of culture medium containing 10% dialyzed FBS per well were dispensed into black wall/clear bottom 1536-well plates using a Multidrop Combi Dispenser (Thermo Scientific). The assay plates were incubated for 4-5 hr at 37C to allow cell attachment to the well bottom, followed by the transfer of 23 nL compound or DMSO vehicle by a pintool work station (Kalypsys, San Diego, CA). After the assay plates were incubated overnight at 37C and 5% CO2, fluorescence intensities in the assay plates were measured by an Envision (PerkinElmer, Shelton, CT) plate reader using three labels for measuring blue, green and red fluorescence at […] 460, 535 and 590nm respectively.
Potency means the concentration at half of the fitted maximal effect; tags describe the fitted curve by direction and shape or compound fluorescence and quenching.

Structure (SMILES) | Potency
CCCOCCO | inactive
c1ccc2c(c1)ccc1ncccc12 | inactive
CC(C)[C@@H]1CC[C@@H](C)CC1=O | inactive
CC(=O)O[C@]1(C(C)=O)CC[C@H]2[C@@H]3C=C(Cl)C4=CC(=O)CC[C@]4(C)[C@H]3CC[C@@]21C | inactive
Cc1ccc(C(C)(C)C)c(O)c1 | inactive
CC(=O)[C@H]1CC[C@H]2[C@@H]3CC=C4C[C@@H](O)CC[C@]4(C)[C@H]3CC[C@]12C | inactive
[O-]/[N+](=N\O)c1ccccc1 | inactive
Oc1c(Cl)ccc(Cl)c1Cl | inactive
NC[C@H](O)c1ccc(O)c(O)c1 | inactive
COC(=O)c1ccc(C)cc1 | inactive
O=C1OC2(c3ccccc31)c1cc(I)c(O)c(I)c1Oc1c2cc(I)c(O)c1I | 17.8 µM [fluorescent] (active) [middle of 4 runs]
CCC(=O)O[C@H]1[C@H](O[C@@H]2[C@@H](C)[C@H](O[C@H]3C[C@@](C)(OC)[C@@H](O)[C@H](C)O3)[C@@H](C)C(=O)O[C@H](CC)[C@@](C)(O)[C@H](O)[C@@H](C)C(=O)[C@H](C)C[C@@]2(C)O)O[C@H](C)C[C@@H]1N(C)C | inactive
O=S1(=O)CCCO1 | inactive
ClC/C=C/CCl | inactive
CCCCCCCCCCCCO | inactive
CN(C)C | inactive
CCc1cccc2c3c([nH]c12)C(CC)(CC(=O)O)OCC3 (stereo not given) | inactive
FC(F)(F)C(Cl)Br (stereo not given) | inactive
CC1(C)NC(=O)N(c2ccc([N+](=O)[O-])c(C(F)(F)F)c2)C1=O | inactive
CC(=O)Nc1ccc2c(c1)Cc1cc(NC(C)=O)ccc1-2 | inactive

Structure (SMILES) | Potency
CC/C=C\C/C=C\C/C=C\CCCCCCCC(=O)O | inactive
C[C@]12CC[C@@H]3c4ccc(O)cc4CC[C@H]3[C@@H]1CC[C@@H]2O | inactive
CCC/C=C/C=O | inactive
CN(Cc1cnc2nc(N)nc(N)c2n1)c1ccc(C(=O)N[C@@H](CCC(=O)O)C(=O)O)cc1 | inactive
CC1(C)C(C=C(Cl)Cl)C1C(=O)OCc1cccc(Oc2ccccc2)c1 (stereo not given) | inactive
COc1ccc(C(=O)c2ccccc2O)c(O)c1 | inactive
IC(I)I | inactive
c1ccc2c(c1)ccc1cc3c(ccc4ccccc43)cc12 | inactive
O=C1CCc2ccccc2O1 | inactive
CC(C)(Oc1ccc(Cl)cc1)C(=O)O | inactive
CCCCCC=O | inactive
C/C=C/C(=O)N(CC)c1ccccc1C | inactive
[Na+] | inactive
CC[C@]12CCCN3CCc4c(n(c5ccccc45)[C@@](O)(C(=O)OC)C1)[C@@H]32 | inactive
CCCN1C=CN(C)C1 | inactive
COc1cc([C@H]2Oc3cc([C@H]4Oc5cc(O)cc(O)c5C(=O)[C@@H]4O)ccc3O[C@@H]2CO)ccc1O | inactive
O=C(O)CCCCCCCCCCCC(=O)O | inactive
C=CC(=O)OCCCC | inactive
CN(C)/N=N/c1nc[nH]c1C(N)=O | inactive
Nc1ccc(O)c(N)c1 | inactive
